Measured values published in PubChem BioAssay AID624297 (National Center for Advancing Translational Sciences (NCATS), 2012).
The campaign covered roughly 340,000 compounds. About 6,200 (1.8%) were called active. Roughly 10% stayed inconclusive and do not appear here. The entries come from a sample that favours actives as a whole. Where a call stands in place of a potency, no number is given. Values without a mark were called inactive. Calls follow the shape of the dose curve; as a rule, active = well fitted activation curve with a large enough effect; inconclusive = small, poorly fitted or top-dose-only effect; inactive = no such curve, though single readings can be large or run the other way.

assay: A quantitative high throughput screen for small molecules that induce DNA re-replication in SW480 colon adenocarcinoma cells.; also: nearly all actives have a fitted effect of over 55% in size; conditions: Hoechst DNA content imaging, 48 h; series mostly up to 46.1 µM
Outline: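 Readout is total intensity of Hoechst-stained nuclei, excited at 405 nm and collected at 500-530 nm. Compound treatment lasted 48 hr at 37 C in 5% CO2 before staining.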
Potency is read from the fitted curve at half-maximal effect.

| SMILES | Potency | re-replication activation |
| --- | --- | --- |
| COc1cccc(CNC(C)C(=O)Nc2ccc(S(=O)(=O)N3CCCC3)cc2)c1 (stereo not given) | inactive | – |
| CCc1cc2c(=O)n(-c3ccccc3)c(SCC(=O)O)nc2s1 | 18.4 µM (active) | – |
| CC(C)(C)NS(=O)(=O)NC(=O)C1=C(N2CCCC2)COC1=O | inactive | – |
| CCC1([N+](=O)[O-])COC(c2ccc(C(C)C)cc2)OC1 (stereo not given) | inactive | – |
| CCN(CC)C(=O)[C@H]1C[C@H](CC(=O)NCC23CC4CC(CC(C4)C2)C3)C(=O)N2CCc3c([nH]c4cc(CCC(=O)N(C)C)ccc34)[C@]12C | – | 25.4% [at 9.22 µM] |
| O=S(=O)(Cc1ccc(Cl)cc1Cl)c1ccc(Cl)cc1 | 1.3 µM (active) | – |
| COc1cccc(OC)c1C(=O)Nc1sc2c(c1C(N)=O)CCCC2 | inactive | – |
| CCOC(=O)C1=C(c2ccccc2)NC(=S)NC1c1ccc(Cl)cc1 (stereo not given) | inactive | – |
| Cc1cc(Oc2ccc(Cl)cc2)nc(SCC(=O)c2ccccc2)n1 | inactive | – |
| Cc1cc(C#N)c(SCC(N)=O)nc1-c1ccc(F)cc1 | inactive | – |
| Cc1cccn2c(=O)c3cc(C#N)c(=O)n(CCCN4CCOCC4)c3nc12 | inactive | – |
| Cc1cc(C(=O)OCC(=O)NCc2ccco2)c(C)n1-c1ccccc1 | 7.31 µM (active) | – |
| COCC(C)n1c(SCc2ccc(C(=O)OC)o2)nc2ccccc2c1=O (stereo not given) | 18.4 µM (active) | – |
| O=C(Nc1ccc(N2CCOCC2)cc1)c1cccc(S(=O)(=O)N2CCOCC2)c1 | inactive | – |
| NCCN1CCN2C(=O)CN(C(=O)c3ccccc3)CC12 (stereo not given) | inactive | – |
| C#CCOCCOCCOCCNc1nc(N2CCOCC2)nc(N2CCN(C(=O)[C@H](Cc3ccc(O)cc3)n3cc(CCO)nn3)CC2)n1 | inactive | – |
| COc1ccc(NS(=O)(=O)c2ccc(N3CCOCC3)c(NC(=O)/C=C/C(=O)O)c2)cc1 | inactive | – |
| COc1ccc(S(=O)(=O)N2CCC(C(=O)NCc3ccco3)CC2)cc1C | inactive | – |
| COC(=O)C1CC2=C(CC(C)(C)CC2=O)N(c2ccccc2)C1=O (stereo not given) | inactive | – |
| Cc1ccc(S(=O)(=O)N2CCN(C(=O)COC(=O)/C=C/c3cccc(Cl)c3)CC2)c(C)c1 | inactive | – |
| COc1cc(/C=C2\Oc3ccc(C#Cc4ccc(O)cc4)cc3C2=O)cc(OC)c1 | inactive | – |
| Cc1ccc(S(=O)(=O)N2CCN(C(=O)Cn3c(=O)cnc4ccccc43)CC2)c(C)c1 | inactive | – |
| CCOc1ccc(NC(=O)CSc2nc3ccccc3c(=O)n2Cc2cccs2)cc1 | 1.64 µM (active) | – |
| CCOC(=O)CCCCCC(=O)Nc1ccc2c(c1)CC(=O)N([C@@H](C)CO)C[C@H](C)[C@@H](CN(C)Cc1ccccc1)O2 | inactive | – |
| Cc1noc(C)c1C(=O)OC(C)C(=O)Nc1ccc2c(c1)OCO2 (stereo not given) | inactive | – |
